KB-V1 cytotox: kills drug-selected multidrug resistant KB-V1 cells | 400,000 compounds, 3.4% hits | Potency, µM (doses to about 46.1 µM), hits mostly cytotoxic | AID 1347076 | KB-V1 MDR cells viability, CellTiter-Glo, 72 h; further: on the % scale 0 is the no-effect control and ±100 the full control effect; nearly all actives have a fitted effect of over 60% in size
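KB-V1, DMEM (no phenol red) + 10% FBS; cpd pin-transferred, titration series; 72 h, 37 degrees C; CellTiter-Glo, luminescence. Data normalized, curve-fit.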
TSG101-PTAP inh: blocks PTAP/TSG101 interaction to inhibit HIV-1 budding. Potency, µM (highest dose often 115 µM), without a hit: at the highest dose activity change, negative = inhibition, most hits filed as inhibitors. 340,000 tested, under 10 active. Q99816. Fluorescence polarization, FITC-PTAP peptide / Tsg101 binding. AID 493005; active means well fitted inhibition curve with a large enough effect in the main read-out, with a control signal flat, not every such curve was filed as active; inconclusive means small, poorly fitted or top-dose-only effect, or effect the other way, or a change in a side signal; inactive means no such curve, though single readings can be large or run the other way; further: % of control where 0% means no effect
Target sequence (Q99816 whole entry, looked up): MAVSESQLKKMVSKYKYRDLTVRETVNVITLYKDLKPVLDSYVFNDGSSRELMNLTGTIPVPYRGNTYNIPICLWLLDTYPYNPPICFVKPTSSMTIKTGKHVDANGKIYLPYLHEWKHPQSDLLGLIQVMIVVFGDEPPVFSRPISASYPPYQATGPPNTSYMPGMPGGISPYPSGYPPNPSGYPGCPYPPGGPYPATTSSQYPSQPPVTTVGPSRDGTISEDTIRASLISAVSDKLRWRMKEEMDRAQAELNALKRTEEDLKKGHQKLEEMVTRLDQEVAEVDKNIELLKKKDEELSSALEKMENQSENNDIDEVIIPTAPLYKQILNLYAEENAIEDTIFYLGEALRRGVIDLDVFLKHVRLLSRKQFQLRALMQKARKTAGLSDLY
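Fluorescence polarization binding of Tsg101 binding domain (10 uM final) to FITC-labeled PTAP peptide (50 nM final) in HEPES pH 7.5 buffer with NaCl, Tween 20, EDTA, TCEP. Compounds added before peptide; binding 20 min at RT.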
SW480 rereplic: inducers of DNA re-replication in SW480 colon cancer cells; SW480 DNA re-replication, Hoechst DNA content imaging, 48 h; Potency, µM (top dose mostly 46.1 µM), for the others: at the top dose re-replication activation, usual class: activators; 340,000 compounds, 1.8% hits; AID 624297; further: % of control where 0% means no effect; nearly all actives have a fitted effect of over 55% in size
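Quantitative HTS format with DMSO vehicle controls; 48 hr drug incubation at 37 C, then 40 min Hoechst staining and scanning imager measurement at 405 nm excitation.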
RGS4 inh: blocks human RGS4-accelerated GTP hydrolysis; P49798; Transcreener GDP fluorescence polarization, RGS4-accelerated GTP hydrolysis; Potency, µM (titrated, usually from 114 µM), for inactives: at the highest dose activity change, negative = inhibition, most hits filed as inhibitors; 390,000 compounds, 0.039% hits; AID 504845; further: on the % scale 0 is the no-effect control and ±100 the full control effect; nearly all actives have a fitted effect of over 75% in size
Target sequence (P49798 whole entry, looked up): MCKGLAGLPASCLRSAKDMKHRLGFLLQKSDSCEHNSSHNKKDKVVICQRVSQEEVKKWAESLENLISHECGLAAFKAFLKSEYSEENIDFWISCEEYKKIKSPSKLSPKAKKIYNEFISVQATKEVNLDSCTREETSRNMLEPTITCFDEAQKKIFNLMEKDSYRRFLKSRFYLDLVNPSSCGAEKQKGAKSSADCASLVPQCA
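MLSMR compounds (23 nl, pin-transferred) preincubated 10 min at room temperature with a 500nM (2x) first reagent, then RGS4 at 900nM (2x) plus Transcreener GDP mix added; fluorescence polarization (620/688 nm) read before and after 90 min at 30 °C.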
MCF10A rerep: induces DNA re-replication in MCF 10a normal breast cells; MCF 10A DNA re-replication, Hoechst nuclear intensity, 48 h; Potency, µM (titrated, usually from 46.1 µM), without a hit: top-dose activity, positive = re-replication, usual class: activators; 350,000 compounds, 2.9% hits; AID 624296; further: % of control where 0% means no effect; nearly all actives have a fitted effect of over 50% in size
KB-3-1 tox: kills parental KB-3-1 adenocarcinoma cells | KB-3-1 viability, CellTiter-Glo ATP luminescence, 72 h | Potency, µM (top dose mostly 46.1 µM), hits mostly cytotoxic | 400,000 compounds, 1.4% hits; further: on the % scale 0 is the no-effect control and ±100 the full control effect; nearly all actives have a fitted effect of over 60% in size
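Here the drug-naive KB-3-1 line serves as comparator for MDR sub-line selectivity; cells received compound titrations, 72 h at 37 °C, then CellTiter-Glo readout.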
* hit, by the source's call; i = inactive; ? = inconclusive; / = no result given; ! = not confirmed by another sample; [ ] = another dose, or the depositor's remark. Sampled rows, rich in hits. Any-hit rate of the full collection: about 6.6%. Unless noted, the call rests on the fitted dose curve; in most records, active means well fitted curve in the direction sought with a large enough effect; inconclusive means small, poorly fitted or top-dose-only effect, or another doubt; inactive means no such curve, though single readings can be large; an effect the other way counts as inactive or inconclusive. Potency means the concentration at half of the fitted maximal effect.

SMILES | KB-V1 cytotox | TSG101-PTAP inh | SW480 rereplic | RGS4 inh | MCF10A rerep | KB-3-1 tox
O=C(NNc1nc2c(F)cc(F)cc2s1)C1COc2ccccc2O1 (centres undefined) | ? | -0.7% | -11.4% | -29.4% | 0.92µM* | i
COc1ccc(OCC(=O)Nc2cc(-c3nc4ccccc4o3)ccc2Cl)cc1 | ? | / | / | -7.3% | / | i
COc1ccc(CC(C)N2CCN(c3cccc(C(F)(F)F)c3)CC2)cc1OC (centres undefined) | 18.4µM* | -3.1% | -0.8% | 35.2% | 3.7% | i
CC(=O)Nc1ccc(NC(=O)C(NC(=O)C2CCC(C)CC2)C(C)C)cc1 (centres undefined) | ? | / | / | 22.3% | / | i
COc1ccccc1CCNC(=O)C(=O)NCC(c1ccco1)S(=O)(=O)c1ccc(F)cc1 (centres undefined) | i | / | / | -2.6% | / | i
N#CC(C#N)=NNc1ccc(S(=O)(=O)N2CCCCC2)cc1 | i | 0.6% | -2.4% | ? | 25.9µM* | i
Cc1cc(S(=O)(=O)N2CCN(c3ccccc3F)CC2)ccc1-n1cnnn1 | 20.6µM* | -5.4% | 0.6% | 19.8% | 8.4% | ?
COC(=O)c1cccc(Cn2nc(C)c([N+](=O)[O-])c2C)c1 | ? | -1.4% | 0.3% | -57.8% | 3.6% | i
CC(C)(C)C1CCc2onc(C(=O)NC3CCCC3)c2C1 (centres undefined) | 16.4µM* | -4.7% | 4.6% | -8.4% | ? | ?
O=S(=O)(Nc1ccc(-c2ccc(N3CCCC3)nn2)cc1)c1cc(F)ccc1F | i | / | / | 4.1% | / | i
C/C(=N\Nc1cc(Cl)nc(C)n1)c1ccccc1 | i | -8.8% | -3.0% | 3.2% | 5.8% | ?
COC(=O)CSc1nnc(C2COc3ccccc3O2)n1-c1ccccc1 (centres undefined) | i | -7.3% | 22.5% | 0.1% | 20.6µM* | i
COc1ccc(CNC(=O)COc2cc3c(c4oc(=O)cc(C)c24)CCC(C)(C)O3)cc1 | i | -0.3% | -1.3% | -12.8% | ? | i
COc1ccc(CN(C(=O)c2ccc3c(c2)OCCO3)C(C(=O)NC2CCCCC2)c2ccc3ncccc3c2)cc1 (centres undefined) | i | 2.2% | 5.6% | -2.0% | 13µM* | i
CCc1ccc(C(=O)c2cn(CC(=O)Nc3ccc(C)c(C)c3)c3ccccc3c2=O)cc1 | i | / | / | -15.7% | / | ?
C/C(=N\Nc1cc(-c2ccccc2)nc(-c2ccc(Br)cc2)n1)c1cccc(N)c1 | 14.6µM* | / | ? | 11.7% | ? | i
COc1ccc(O)c(/C=N/Nc2nc3ccccc3[nH]2)c1 | i | -2.5% | 2.2% | 0.0% | -2.8% | i
O=C(/C=C/c1ccccc1F)c1cccc([N+](=O)[O-])c1 | i | -3.6% | 85.6% | ? | 20.6µM* | i
CCN1CCN(C(=O)c2c(C)nn(-c3ccc(F)cc3)c2-n2cccc2)CC1 | i | / | / | 29.8% | / | i
COc1ccc(C(=O)c2ccc(Cl)c([N+](=O)[O-])c2)cc1 | ? | -4.3% | 0.82µM* | -6.7% | 3.66µM* | 1.16µM*
Cn1c(-c2ccccc2)c(C(=O)CCl)c2ccccc21 | ? | 1.3% | ? | -2.7% | ? | ?
COC(=O)c1ccc(NC(=O)COc2ccc(S(=O)(=O)N3CCCCC3)cc2)cc1 | 5.17µM* | -5.0% | 1.2% | 2.7% | 0.3% | i
COc1ccc(Nc2nc(NCCO)nc(N3CCCC3)n2)cc1 | i | -0.6% | -65.1% | 12.3% | 9.0% | i
Oc1ccc(/C=N/Nc2cc(N3CCOCC3)nc(N3CCOCC3)n2)cc1O | i | -0.9% | 13.7% | -33.6% | 21.4% | i
CS(=O)(=O)c1ccc(Cl)c(NC(=O)CCl)c1 | 20.6µM* | -0.7% | ? | 30.4% | ? | 6.51µM*
SMILES | KB-V1 cytotox | TSG101-PTAP inh | SW480 rereplic | RGS4 inh | MCF10A rerep | KB-3-1 tox
COc1cc(C2c3c(-c4ccccc4O)n[nH]c3C(=O)N2Cc2ccncc2)ccc1O (centres undefined) | i | / | / | 7.4% | / | i
O=C(Nc1nc(-c2ccc(Cl)cc2)cs1)NC1CCCCC1 | 13µM* | 0.6% | / | 1.1% | ? | ?
Cc1nc(NC(=O)C(C)(C)C)sc1-c1nc(N)sc1-n1cc(-c2ccccc2)nn1 | i | / | / | / | / | i
CCCn1c2c(c(O)c(C(=O)Nc3nccs3)c1=O)CCCC2 | i | 0.3% | 4.6% | 4.9% | ? | i
Cc1noc(C)c1C(=O)Nc1ccccc1N1CCOCC1 | i | -0.7% | -4.3% | -8.7% | 9.6% | i
CN(C)CCNCCCNc1c2ccccc2nc2cccc([N+](=O)[O-])c12 | i | -6.2% | ? | -13.4% | ? | 0.0164µM*
Cn1nc(C(F)(F)F)c(/C=N/OC(=O)c2ccccc2)c1SCc1ccccc1Cl | 11.6µM* | -3.6% | 16.4µM* | 5.9% | 18.4µM* | ?
O=S(=O)(Nc1nccs1)c1ccc(F)cc1 | i | -3.1% | 15.8% | 24.2% | 2.31µM* | i
CC(C)Cn1c2c(c(O)c(C(=O)Nc3nccs3)c1=O)CCCC2 | 7.31µM* | 3.9% | ? | -22.9% | 7.3% | ?
CC(Cc1ccc(O)c(O)c1)C(C)Cc1ccc(O)c(O)c1 (centres undefined) | i | -1.5% | 0.366µM*! | -28.7% | ? | i
COc1ccccc1C(=O)Nc1nc2ccc(S(C)(=O)=O)cc2s1 | 5.8µM* | / | -3.2% | -8.3% | ? | i
Cc1cc(C)c(-c2n[nH]c3c2C(c2ccccc2F)N(Cc2ccco2)C3=O)c(O)c1 (centres undefined) | / | / | / | -18.9% | / | /
Cc1ccc(N=Nc2ccc(O)c3ncccc23)cc1 | i | -10.2% | 1.16µM* | -2.2% | ? | ?
O=C(O)C1CC(Br)C(Br)CC1C(=O)O (centres undefined) | i | / | / | / | / | i
COC(=O)c1ccc(CN(Cc2ccc(OC)c(OC)c2)S(=O)(=O)c2ccc(F)c(C(=O)Nc3cc(C)ccc3C)c2)cc1 | / | / | / | -13.8% | / | /
Cc1cccc2cc(/C=N/Nc3ccc(C(=O)O)cc3)c(Cl)nc12 | i | 5.9% | 17.0% | -39.2% | 3.66µM* | i
CCOc1ccccc1NC(=O)CCN(c1ccc(C)cc1)S(=O)(=O)c1ccccc1 | 2.59µM* | -0.1% | -1.3% | -35.0% | 6.2% | ?
O=C1c2cccc3cc([N+](=O)[O-])cc(c23)C(=O)N1/N=C/c1ccc(O)cc1O | i | -3.2% | 13µM* | -18.1% | 18.4% | i
CC(=O)N/N=C/c1cc(C)n(-c2ccc(Br)cc2)c1C | ? | 1.0% | -0.2% | -16.4% | ? | i
CCC12CN3CC(C)(CN(C1)C3c1ccccc1C)C2=O (centres undefined) | i | / | / | 15.2% | / | i
COc1cc(/C=C/C2=NNC(=O)CC2)cc(OC)c1OC | ? | 2.5% | 1.6% | -16.7% | 3.8% | 0.517µM*
Cc1ccc(OCCSc2nc3ccccc3n2CC(=O)N2CCCCC2)c(C)c1 | 11.6µM* | / | / | -17.4% | / | ?
